Assay outcomes: PubChem, National Center for Advancing Translational Sciences (NCATS)
Shown are actives, neighbours in structure and some others; about 18% of the full set was active somewhere.
LDHA inh: inhibitors of human lactate dehydrogenase A | P00338 | purified LDHA, NADH/diaphorase-resazurin fluorescence; active compounds read low | activity change, % (values are at about 110 or 230 µM) | hit rate 0.15% among 480,000 | AID 1347041; in the data active means activity change below about -30%; inconclusive means mostly about -25% to -30%;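 further: plate controls were DMSO wells for no effect and wells without enzyme for full effect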
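Human LDH5 (2 nM) was incubated with 0.06 mM NADH and 0.2 mM pyruvate for 5 min at room temperature in Tris pH 7.4. Remaining NADH was coupled through diaphorase/resazurin, and resorufin fluorescence was read at 0 and 20 min.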
IL-1B inflam inh: inhibitors of inflammasome signaling (IL-1 beta secretion). hit rate 4.7% among 360,000. activity change, % at 57.5 µM. THP-1 LPS/ATP IL-1B secretion, AlphaLISA, 16 h; active compounds read low. AID 743279; in the data active means activity change below about -50%; inconclusive means mostly about -30% to -49%
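Secreted IL-1B measured by AlphaLISA bead assay after 16 h compound exposure of THP-1 cells; compounds (final up to 57.5 uM) added 1 h before LPS (250 ng/mL) and ATP (1.25 mM) stimulation; lower signal means less secretion.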
Gal4-VP16 FLuc: inhibits Gal4-VP16 luciferase reporter, ROR gamma counter-screen; Drosophila S2 Gal4-VP16 UAS-luciferase, luminescence, 20 h; Potency, µM (highest dose often 53.6 µM), for inactives: top-dose activity, negative = inhibition, actives largely listed as inhibitors; hit rate 3.5% among 310,000; AID 2546;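 further: Gal4-VP16 expression switched on by copper sulfate through the metallothionein promoter; potency means the concentration at half of the fitted maximal effect; nearly all actives have a fitted effect of over 50% in size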
TDP1 cell noCPT: qHTS for Inhibitors of human tyrosyl-DNA phosphodiesterase 1 (TDP1): qHTS in cells in absence of CPT; hit rate 15% among 420,000; Potency, µM (highest dose often 46.2 µM), inactives show top-dose activity change, negative = growth inhibition, actives largely listed as inhibitors; DT40 Tdp1-/- hTDP1 cells, no CPT, ATP luminescence, 48 h; further: potency means the concentration at half of the fitted maximal effect; nearly all actives have a fitted effect of over 55% in size
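Growth of hTDP1-complemented DT40 Tdp1-knockout cells is measured by ATP luminescence after at least 48 hr compound exposure at 37 °C, with DMSO substituting for the 20 nM CPT used in the parallel screen.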
RORg inh: inhibitors of mouse ROR gamma transcriptional activity | P51450 | Drosophila S2 Gal4-RORgamma UAS-luciferase reporter, 20 h | Potency, µM (titrated, usually from 53.6 µM), inactives show at the top dose activity change, negative = inhibition, actives largely listed as inhibitors | hit rate 5.4% among 310,000; further: potency means the concentration at half of the fitted maximal effect; nearly all actives have a fitted effect of over 60% in size
Target sequence (P51450 whole entry, looked up, the tested form may be a part): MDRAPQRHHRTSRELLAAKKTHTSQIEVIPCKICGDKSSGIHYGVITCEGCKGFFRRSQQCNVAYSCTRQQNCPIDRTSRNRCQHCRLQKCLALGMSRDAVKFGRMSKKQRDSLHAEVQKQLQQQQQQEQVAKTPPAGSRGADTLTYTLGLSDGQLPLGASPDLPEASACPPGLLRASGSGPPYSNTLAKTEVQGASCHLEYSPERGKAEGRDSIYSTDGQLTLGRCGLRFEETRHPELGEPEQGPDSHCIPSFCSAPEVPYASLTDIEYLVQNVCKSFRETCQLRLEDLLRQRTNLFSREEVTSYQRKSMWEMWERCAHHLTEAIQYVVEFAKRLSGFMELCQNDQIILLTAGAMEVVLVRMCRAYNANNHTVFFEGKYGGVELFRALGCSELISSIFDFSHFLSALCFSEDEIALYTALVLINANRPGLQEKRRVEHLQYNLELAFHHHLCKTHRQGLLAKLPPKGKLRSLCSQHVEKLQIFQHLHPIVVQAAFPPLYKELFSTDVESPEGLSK
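Luminescence from a UAS-regulated Photinus luciferase reporter in stably transfected Drosophila Schneider cells is measured; decreased signal marks ROR gamma inhibition. Fusion expression is induced by 700 uM copper sulfate for 20 hr.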
DT40 TDP1 CPT: growth inhibition of DT40 Tdp1-/-;hTDP1 cells with camptothecin (screen for TDP1 inhibitors) | AID 686979 | chicken DT40 Tdp1-/-;hTDP1 cells + 20 nM CPT, ATP luminescence, 48 h | hit rate 12% among 420,000 | Potency, µM (titrated, usually from 46.2 µM), for the others: at the top dose activity change, negative = growth inhibition, usual class: inhibitors; further: potency means the concentration at half of the fitted maximal effect; nearly all actives have a fitted effect of over 55% in size
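Chicken DT40 Tdp1-/- cells complemented with human TDP1, 400 cells/well, exposed to compounds plus 20 nM camptothecin for at least 48 h at 37 C; viability read as ATP content by CellTiter-Glo luminescence.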
The depositor's hits bear a star; ? = inconclusive; . = no result shown; [ ] = another dose, or the depositor's remark. Unless noted, the call rests on the fitted dose curve; in most records, active means well fitted curve in the direction sought with a large enough effect; inconclusive means small, poorly fitted or top-dose-only effect, or another doubt; inactive means no such curve, though single readings can be large; an effect the other way counts as inactive or inconclusive. Unless noted, on the % scale 0 is the no-effect control and ±100 the full control effect.

SMILES	LDHA inh	IL-1B inflam inh	Gal4-VP16 FLuc	TDP1 cell noCPT	RORg inh	DT40 TDP1 CPT
Cc1ccc(N(CCCCN2C(=O)c3ccccc3C2=O)C(=O)c2cccc([N+](=O)[O-])c2)cc1	-12	-29	-14%	16µM*	31%	?
CCOc1cc(/C=C(/C#N)c2ccccn2)ccc1OCC(F)(F)F	15	.	.	.	.	.
CN(CC(=O)Nc1ccccc1C(F)(F)F)C(=O)CCc1nc2ccccc2c(=O)[nH]1	-2	7	.	-1%	.	-6%
Cc1ccc(-n2nnc(C(=O)NC(C)C)c2C)cc1Cl	0	.	.	.	.	.
Cc1ccc(-c2n[nH]c(=S)n2/N=C/c2cccn2C)cc1	-1	2	11µM*	-6%	3.2µM*	-18%
COc1ccc(CN2CC(=O)N3[C@H]4c5cc(C)ccc5OC[C@@H]4[C@H](c4ccccc4)[C@]3(C)C2=O)cc1	-2	0	.	21µM*	.	?
COc1ccc(Cl)cc1NC(=O)C(C)N1CCN(S(=O)(=O)Cc2ccccc2)CC1 (stereo not drawn)	4	.	.	.	.	.
Cc1nn(-c2ccccc2)c(C)c1/C=N/NC(=O)c1cc(-c2ccc(Cl)s2)[nH]n1	-5	-12	-22%	4.1µM*	?	4.6µM*
COc1ccc(S(=O)(=O)N(Cc2ccccc2)Cc2nc3ccccc3c(=O)[nH]2)cc1	-6	2	11µM*	5.2µM*	13µM*	4.6µM*
Cc1cnc(SCc2ccccn2)nc1C1CCCN(C(=O)c2coc3c2C(=O)CCC3)C1 (stereo not drawn)	.	.	.	23µM*	.	?
O=C(CCCl)N1c2ccccc2C=Cc2ccccc21	1	-29	.	15µM*	.	?
O=C(NC(Cc1cn(Cc2ccccc2)cn1)C(=O)O)OCC1c2ccccc2-c2ccccc21 (stereo not drawn)	-6	-7	.	13µM*	.	15µM*
O=C(OCc1ccccc1)N1CCC2CC1c1cc(Cl)ccc12 (stereo not drawn)	8	?	.	?	.	?
CC(Sc1cc(C(N)=O)c2ccccc2n1)c1nc(C(C)(C)C)no1 (stereo not drawn)	2	.	.	.	.	.
CCN1C(=O)C(O)(c2c[nH]c3ccccc23)c2ccccc21 (stereo not drawn)	-13	.	.	.	.	.
CC1CCc2sc(C(=O)NN)cc2C1 (stereo not drawn)	-2	-12	-9%	-2%	26%	2%
O=C(NCc1ccco1)c1cc2n(n1)C(C(F)(F)F)CC(c1ccc(Cl)c(Cl)c1)N2 (stereo not drawn)	-8	3	-17%	?	-15%	?
CCCCn1c(SCC(=O)Nc2nnc(CC)s2)nc2ccccc2c1=O	2	-1	.	2%	-24%[0.365 µM]	-3%
O=c1c2ccccc2[nH]c(=S)n1Cc1ccccc1Cl	-5	43	5µM*	-11%	3.5µM*	1%
Cc1cc2sc(NC(=O)c3ccco3)nc2cc1Cl	-3	37	.	-21%	.	?
Cn1c(=O)n(Cc2cccc(Cl)c2)c(=O)c2c1ncn2Cc1ccccc1	3	.	.	.	.	.
Cc1ccccc1-c1nnc(CN2CCN(c3cccc(C)c3C)CC2)o1	-1	.	.	-26%	.	-20%
CCCCNC(=S)Nc1ccc(Cl)cc1Cl	0	.	.	.	.	.
CC#CCN(CC#CC)S(=O)(=O)c1ccc(S(=O)(=O)N2CCOCC2)cc1	1	8	3%	16µM*	0%	?
CCc1ccc(NC(=O)CN2CCCN(Cc3cccc(Cl)c3)S2(=O)=O)cc1	-16	.	.	-21%	.	?
SMILES	LDHA inh	IL-1B inflam inh	Gal4-VP16 FLuc	TDP1 cell noCPT	RORg inh	DT40 TDP1 CPT
O=C(COC(=O)C12CC3CC(CC(Cl)(C3)C1)C2)Nc1ccc([N+](=O)[O-])cc1Cl	10	.	.	.	.	.
CC1CC(C)(C)NC(=S)N1CCC(=O)N1CCN(c2ccccc2)CC1 (stereo not drawn)	-4	6	?	7%	7.9µM*	4%
OCc1c[nH]c2c1ccc1ccccc12	-9	.	.	.	.	.
COc1ccc2c(C)c(CC(=O)Nc3cccc(C(C)=O)c3)c(=O)oc2c1C	2	.	.	.	.	.
Cc1ccc(Nc2nc(NCCO)nc(N3CCCC3)n2)cc1	-1	.	.	.	.	.
CCOC(=O)c1c(C)c(C(=O)NCc2ccc(OC)cc2)c(C)n1CC	-8	.	.	?	.	8%
CN(C)C(CNC(=O)c1cc(=O)c2cc(Cl)ccc2o1)c1ccco1 (stereo not drawn)	-2	.	.	.	.	.
Cc1cccc(NNC(N)=S)c1C	-8	-7	?	-9%	10µM*	?
Nc1c2c(nc3ccc(Br)cc13)N(c1ccccc1)CC2	-17	-21	14%	?	26%	?
O=P(Cc1cc(Br)cc(Br)c1OCCO)(c1ccccc1)c1ccccc1	-9	.	-1%	?	9%	?
Cc1ccc(S(=O)(=O)Nc2cnc3ccccc3c2)c(C)c1C	-4	.	.	.	.	.
CCCCOc1ccc(NC2=NC3(CCCC3)N=C(N)N2)cc1	-4	-28	.	16µM*	38%[0.365 µM]	16µM*
O=C(Nc1cccc(-c2cnc3ccccc3n2)c1)c1ccco1	-1	12	-19%	16µM*	0%	?
CCC(=O)c1ccc(N2CCN(C(=O)COc3ccccc3F)CC2)c(F)c1	1	32	?	13µM*	-9%	?
Cc1cc(N2CCOCC2)nc2ccc(NC(=S)N3CCCCC3C)cc12 (stereo not drawn)	19	-67*	-4%	?	?	?
Cc1ccc(Cl)cc1NC(=O)CCS(=O)(=O)c1cccc2nonc12	0	-2	2%	?	34%	15µM*
Cc1cc(C)cc(NC(=O)CNC(c2ccccc2)c2ccccc2)c1	4	-6	11%	10µM*	14%	?
Cc1ccc(-n2nc(CO)c(C(=O)NC(C)CCCc3ccccc3)n2)cc1 (stereo not drawn)	-7	.	.	21µM*	.	?
NC(=O)c1ccccc1OCC(=O)N1CCC(Cc2ccccc2)CC1	-1	-23	.	9.2µM*	.	7.3µM*
Oc1ccc(C=Nc2ccccc2-c2nc3ccccc3[nH]2)c(O)c1	1	-20	?	-1%	-1%	-19%
COc1ccc(NC(=O)CCCN2C(=O)/C(=C\c3ccco3)SC2=S)cc1	7	-71*	?	16µM*	11µM*	?
CCCS(=O)(=O)c1ncc(Cl)c(C(=O)Nc2sc3c(c2C(=O)NCC)CCCC3)n1	2	.	.	0.79µM*	.	1µM*
COc1ccc(CN2CCN(C3CCSCC3)CC2CCO)c(C)c1C (stereo not drawn)	-3	-4	6%	16µM*	-7%	18µM*
COc1ccc(/C(C)=N/Nc2nc3ccccc3n3cnnc23)cc1OC	-4	-5	1%	21µM*	10%	?
CCCCCC1NC(=O)NC1CCCCCC(=O)O (stereo not drawn)	-2	2	5%	-5%	-5%	-1%
O=C(O)CCCCC1SCC2NC(=O)NC21 (stereo not drawn)	-10	-56*	-4%	5%	10%	5%
O=C(Cc1ccc(NC(=O)N2CCCCc3ccccc32)cc1)NCc1ccccc1	2	.	.	23µM*	.	23µM*
